Laboratory results taken from the supplement of paper PMC3724861.
The full list was thinned out, with hits kept by preference. No count for the full screen is at hand.

tested on: T1, Caupolican (Caup) homeodomain DNA-binding domain; assay: PBM E-score (8-mer, recovered from the published 9-mer minima) (E-score (dimensionless, -0.5 to 0.5)); Drosophila protein; higher = stronger relative binding preference, active = 0.31 or more
T1 sequence: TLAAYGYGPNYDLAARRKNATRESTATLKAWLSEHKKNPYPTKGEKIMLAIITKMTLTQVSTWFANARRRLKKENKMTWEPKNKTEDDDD
Procedure, shortened: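 An enrichment score, with higher meaning stronger, expresses relative binding preference for each short DNA word. The protein used was Caup's homeodomain DNA-binding domain (residues 214-303), produced by in vitro transcription and translation and tested at 100 nM on custom-designed protein binding microarrays. The 8-mer values were recovered from published 9-mer scores, each equal to the lower of its two constituent 8-mer scores.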

PBM E-score, active:
GTTGTCCA ≥ 0.336, AATTACAT 0.385, CTATGTAA 0.338, AACAACAC 0.392, CGACAAGA 0.317, CACATGTA 0.42, ACTACATA 0.35, GGACAACA 0.336, CCCATGTA 0.326, ACGAACAT 0.349, CGTACACG 0.341, CATACACG 0.325, ACTACACG ≥ 0.357, AACAAGTT 0.33, ATGTGTTA ≥ 0.323, ACCTTGTA 0.412, ACGTGTTA 0.33, TATATACA 0.355, TATTGACA 0.322, ACATGATC 0.357, ATAACAAC 0.346, CTACAACA 0.332, AATGTAAA 0.323, CGATGTAC 0.374, GAGGTACA 0.326, ACGATGTA 0.36, ATACAAGA 0.322, ACAGTACA 0.331, ATGTAAAC 0.36, TCGTGTCA 0.328, CATGTACA 0.469, ATACACAA ≥ 0.341, AGCTTGTA 0.368, ACAAGGTA 0.335, TATGTCGA 0.323, TACATCGA 0.314, CACGTGTA 0.329, ACGTGTAT 0.353, ACATGTCT 0.417, GACATGGA 0.345, ACCGTGTC 0.312, ACATGCTA 0.352, CTGTAGTA 0.348, GCCGTGTA 0.341, ATACATAT 0.344, TAACATAA 0.327, GGTTGTCA 0.331

PBM E-score, inactive:
ACACCTCT 0.111, GAGCATGA 0.0786, AGTTGGCC -0.159, CTTTGCTC -0.0311, CGGTTGTC 0.185, CTTTAGTC -0.0734, GTGGTTGA 0.0698, ATTCAGTG 0.034, CTTGAACC 0.00592, AAACAATG 0.256, AACGATGG -0.0529, GTGTACGA 0.226, GAAAGGTA 0.0535, AAGCTCCT -0.0876, AGCTTGTG -0.0301, ATGTCGAA 0.291, ATATGGTC 0.105, TAGGTACA 0.271, GAATGTAC 0.165, AGCATGTG 0.222, CTGACAGC -0.0248, TTATACAA 0.28, CGCAGGAA -0.134, GTTACAAA 0.285, AATTCGTC 0.0479, CAAAGCGC -0.207, GCAGTACA 0.196, AAACAACC 0.202, ATAGGCGA -0.0622, AGTGCGGA -0.0562, ATCGGGGG -0.264, GTATGTGA 0.193, GATGACAC 0.219, ACTTGAAC 0.132, CGCATGAC -0.0417, ATAGCTCA -0.0365, CTGTAACA 0.289, ATATGTGA 0.25, AGTGTAAA 0.13, CGTACTGC -0.0592, TGACAAAA 0.186, CTACAAGA 0.263, CCTCACAA -0.0288, ATCCCGAC -0.0204, AACGCTGG -0.0926, AGTCATAA 0.146, CAGTAGTA 0.175, GTATAAGA 0.112, AAGTCTGT 0.139, CCAGCGGG -0.276, AAAGTTTG 0.0257, CCTTTGTA 0.138, GCCACCTA -0.192, AGCATATA 0.119, GATGTTAA 0.28, ACGGTGGC -0.158, TCTTACAA 0.246, ACATGGCA 0.307, GAGAATCA -0.0157, CCGTAAAA -0.0169, CTTGTAGA 0.248, ATTATGTG 0.197, CTAACATA 0.28, TCATGGCA -0.0694, AGACCCGA -0.108, CACGCAAA 0.0933, CAAGACTA 0.107, CAACAAGC 0.202, GCTACAAC 0.169, ACTAAACC 0.00838, ATAAACAC 0.251, ATAACAGG 0.155, GATTTACA 0.246, ACGAACAG 0.137, ATAACACA 0.305, TCTTGGCA -0.0494, ATATGCTG 0.0997, AAAGAAGT 0.0392, ACATGACG 0.297, GTGTATTA 0.297, GACAAAGA 0.13, CTACACAC 0.175, AGTTGGTG -0.0391, GGTGTATA 0.133, TGACAGCA 0.185, CTGATGTA 0.251, ACACCACC 0.0972, ACAGTTTC 0.0345, AAACGTGG -0.051, AGCATGAT 0.197, TATGAACA 0.286, AATGTGTG 0.142, ATGTCGAG 0.274, GGGATTAC 0.0873, CAAACACC 0.126, CAGTGTTA 0.24, CATGCTGG 0.0451, CAGAAGAG -0.0491, ATCAACAA 0.289, CGATGTAA 0.276, TACCTTGA 0.0541, ATCATCCG 0.0593, CGCGGGTC -0.163, AGTTCTGG -0.0428, AAATGTCA 0.266, GTTTAGAA 0.121, AAACATCC 0.258, ACGTTCGG -0.177, AAGTACTA 0.197, ATAACTTG 0.197, AAAACATA 0.284, TTAGACAA 0.206, ATCTTGTC 0.308, TAGTGTAA 0.207, AGTAACAG 0.19, CCGAGCAG -0.0223, GTCGATAA 0.0563, GGCTAGGA -0.114, CAACATTC 0.0579, AAGCCTAC -0.0275, ACATCGCT 0.178, CCTGTTAG 0.114, CGTGATAG -0.0553, AAGGATGT 0.185, AACTACGT 0.151, CAACACGA 0.267, AAGTGTAC 0.304, CCTACCGA -0.0361, CATCTGAC 0.0423, GACCTCTA -0.142, CTGTTAGC -0.0813, CACGGGAA -0.0415, CGGGACAA 0.0647, CACATGCA 0.166, GAAGTCAA -0.0438, TATACAAA 0.264, CAATAACA 0.238, AGGGCAAC -0.0847, ATGTTTAG 0.284, ATCCTGAG -0.0222, CCACTAGG -0.169, AGCGTCCA -0.0936, ACTCGGGA -0.117, CATTCATA 0.179, CCATGACA 0.137, CATAGAGA 0.113, CCGGAGAG -0.159, AGTGTTAA 0.165, ACAAATGG 0.193, ATAATGCC 0.0429, AAGACTGC -0.0769, ATGGCCCC -0.175, AACACTAA 0.166, AACAAGGT 0.293, ACATGAAG 0.293, CCCCTGAG -0.149, ATGGCGTA 0.002, CATCTGCG -0.00421, TTGATCAA 0.115, CTTACATA 0.288, CATTTTGA 0.0478, GCAAAGGC -0.087, AGTATCTA 0.166, CTAGAAAA 0.0157, CCCCTTGA -0.156, CAAAACGG 0.016, AATCGAGC 0.0234, ACGTGTGC 0.0653, CGGTCTTA -0.00157, TAGCGGGA -0.169, AATCACTG 0.0918, TACGTGGA -0.086, ACACGGAG 0.131, AACACATT 0.264, ACGTACAA 0.288, AATATAGA 0.138, GTGTTAGA 0.224, AACAAGCC 0.176, AATCGTAA 0.173, GTCAACCA 0.0944, CTTGTTGA 0.26, GTTAACAA 0.296, GACTTGGA -0.0172, AGAGCAAG 0.0346, ACTTGTCC 0.237, CTGTTCAC 0.147, ATTGTTTC 0.143, AATCTTAG -0.0734
